Compounds with a hit are over-represented: about 1.5% of the library has one in this group of screens.
PINK1 expr mod = PINK1 expression modulation; 410,000 tested, 0.2% active; Potency, µM (highest dose often 76.6 µM), inactives show at the highest dose activation (PINK1 increase), most hits filed as activators; AID 624263; PINK1 immunofluorescence, high-content cytometry, 24 h; active means well fitted activation curve with a large enough effect; inconclusive means small, poorly fitted or top-dose-only effect; cell line not stated here; further: potency means the concentration at half of the fitted maximal effect; % of control where 0% means no effect; nearly all actives have a fitted effect of over 65% in size
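A stable cell line was treated with compounds at 5 concentrations for 24 hours, with CCCP as control. PINK1 levels and mitochondrial localization were measured by immunofluorescence with mitochondrial, cell and nuclear markers after fixation, read by laser-scanning cytometry.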
BRCA1 expr up = increases BRCA1 expression. MCF7-BRCA1-FFLuc reporter, luminescence, 48 h; response scale: scaled: vehicle 0%, 10 µM genistein 100%. 380,000 tested, 1.1% active. Potency, µM (series often up to 46.1 µM), without a hit: at the highest dose activation, hits mostly activators. AID 624202; further: potency means the concentration at half of the fitted maximal effect; nearly all actives have a fitted effect of over 80% in size
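First, MCF7-BRCA1-FFLuc cells (2000/well) attach for 2 h; next, compounds are pin-added and incubated 48 h at 37 °C; finally, luciferase reagent is added and luminescence read after 15 min.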
TCR act = activates T cell receptor signaling; primary human leukocytes, anti-CD3, IL-2 HTRF, 48 h; Potency, µM (titrated, usually from 9.22 µM), without a hit: top-dose activation of IL-2 secretion, most hits filed as activators; 330,000 tested, under 10 active; AID 504894; further: % of control where 0% means no effect
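IL-2 produced over 48 hr by a-CD3 bead-stimulated primary human leukocytes exposed to compounds was detected with a homogeneous time-resolved FRET immunoassay, 665nm acceptor signal after 320nm excitation.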
pAkt inh = Akt phosphorylation inhibition | AID 651550 | Neuro2A IGF-stimulated pAkt S473 HTRF, 20 min; stronger effect = lower value | activity change, % for hits at 50 µM | 360,000 tested, 0.32% active; in the data active means activity change below about -80%; inconclusive means mostly about -51% to -80%; further: on the % scale 0 is the no-effect control and ±100 the full control effect
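Neuro2A cells (4,500/well, DMEM with 0.5% FBS) were treated with compound at a single 50 µM final concentration, stimulated with 6 nM IGF for 20 min at 37 °C, and lysed. Phospho-Akt Ser473 was read by HTRF as 665/615 ratio ×10^4.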
Numbers without * were called inactive; i = inactive; u = inconclusive; x = no result shown; [ ] = remark or other dose. Unless noted, the call rests on the fitted dose curve; in most records, active means well fitted curve in the direction sought with a large enough effect; inconclusive means small, poorly fitted or top-dose-only effect, or another doubt; inactive means no such curve, though single readings can be large; an effect the other way counts as inactive or inconclusive.

SMILES | PINK1 expr mod | BRCA1 expr up | TCR act | pAkt inh
COc1ccc(C(=O)NCC2Cc3cccc(-c4cncnc4)c3O2)c(OC)c1OC (centres undefined) | -1% | x | x | x
Cc1cccc(NC(=S)NC(=O)c2ccc(Br)o2)c1C | 7% | 51% | 7% | i
C/C(=N\NC(=O)c1ccc(O)cc1)c1ccc(NC(=O)Cc2ccccc2)cc1 | 10% | 8.9µM* | 9% | i
CCn1cnc2cc(NC(=O)c3cccs3)ccc21 | 1% | 13µM* | -6% | i
CC(C)n1nnc(-c2ccc(OCc3ccccc3F)cc2)n1 | 4% | 4.5µM* | -4% | i
CN(C)/C=N/c1ncc(C(=O)c2ccccc2)s1 | -1% | 5.6µM* | -2% | i
CC(=O)Nc1nc(COc2ccccc2)cs1 | 7%[38.3 µM] | 10µM* | 4% | i
O=C(OCc1ccc(Cl)c(Cl)c1)c1ccc[nH]1 | 1% | 13µM* | -2% | i
O=C(NCC1CCCO1)c1ccc(COc2ccccc2)cc1 (centres undefined) | 0% | 11µM* | 2% | i
CC(C)c1c(C(=O)NCCN2CCOCC2)cnn1-c1nccc(-c2cccs2)n1 | 0% | x | x | x
CCc1ccc(NC(=O)c2ccccc2Br)cc1 | 0% | 3.2µM* | -14% | i
CCOc1ccc(C2C=C(c3ccc(C)cc3)Nc3nnnn32)cc1 (centres undefined) | 4% | -34% | x | i
CNc1ccc(C=O)cc1I | 0% | -3% | x | x
Cc1ccc(NC(=O)NCc2c(C)nn(C)c2C)cc1Cl | 2% | 5µM* | -13% | i
CCS(CC)=NS(=O)(=O)c1ccc(NC(C)=O)cc1 | -1% | 22% | -4% | -118%*
CC(NC(=O)C1CC1)c1nnc2n1CCN(Cc1cccc(F)c1F)CC2 (centres undefined) | 1% | x | x | x
CC(/C=C/c1ccccc1F)=N\NC(=O)c1ccccc1 | -1% | 3.2µM* | 8% | i
CCNC(=O)c1ccc(CSc2ccc(Cl)cc2)cc1 | 7% | 29% | 0%[46.1 µM] | i
COCc1ccc(CN2CCOc3c(cc(-c4cc(C)c5cccc(OC)c5n4)cc3OC)C2)o1 | 0% | x | x | x
Cc1c(Cc2ccccc2)c(=O)oc2c(CN(C)C)c(O)c(Cl)cc12 | -1%[38.3 µM] | -45% | 8%[46.1 µM] | i
COc1ccc(C(=O)NC2=NCCS2)cc1 | 4% | 3.2µM* | 1% | i
O=C(c1cnn2cccnc12)N1CCOc2ccc(C(O)C(c3ccccc3)c3ccccc3)cc2C1 (centres undefined) | 1% | x | x | x
COc1ccccc1C=NNC(=O)NN=Cc1ccccc1OC | 10% | 39% | -5% | i
O=S(Cc1cc(Sc2ccccc2)nc(-c2ccccc2)n1)c1ccccc1 (centres undefined) | 16% | -20% | 0% | i
CC(C)(C)c1ccc(C(=O)N2CCC3(CC2)CC3C(=O)NCCc2ccccn2)cc1 (centres undefined) | 0% | x | x | x
SMILES | PINK1 expr mod | BRCA1 expr up | TCR act | pAkt inh
Cc1cc(/C=N/NC(=O)c2ccccn2)c(C)n1-c1cccc([N+](=O)[O-])c1 | 0% | 10µM* | 4% | i
CCn1c(SCC(N)=O)nc2sc3c(c2c1=O)CCCC3 | -1% | -27% | 1% | i
CCC(C)NC(=O)c1ccccc1NC(=O)C1CCN(S(=O)(=O)Cc2ccccc2)CC1 (centres undefined) | 0% | x | x | x
Cc1ccc(C(=O)Nc2cccc(-c3nc(CNC(=O)c4ccc(F)cc4Cl)c(C)o3)c2)s1 | 0% | x | x | x
CCc1ccc(NC(=O)C(=O)NCc2ccccn2)cc1 | -1% | 3.5µM* | x | i
COc1cccc(CNc2ncnc3sc(C(=O)N4CC5CCC4C5)c(C)c23)c1OC (centres undefined) | -1% | x | x | x
COc1ccccc1-c1ccnc(-n2ncc(C(=O)NC(c3cccnc3)C(F)(F)F)c2C)n1 (centres undefined) | 6% | x | x | x
COCC1CCCN(Cc2ccc3c(c2)CN(C(=O)c2ccc(-n4cccn4)cc2)CCO3)C1 (centres undefined) | 0% | x | x | x
CCN(CC)CCN(C)C(=O)c1ccc(-c2ccccc2)nc1N(C)C | -1% | x | x | x
Cc1ccc(S(=O)(=O)N(Cc2cc3cc4c(cc3[nH]c2=O)OCCO4)CC2CCCO2)cc1 (centres undefined) | 14%[38.3 µM] | -23% | 3% | -105%*
O=C(Nc1ccccc1)c1ccn[nH]1 | 0% | 7.1µM* | 2% | i
COc1ccc2cc(C(=O)NCc3ccco3)c(=Nc3ccc(C(=O)O)cc3)oc2c1 | -1% | 8% | 3% | -112%*
CC1SCC(NC(=O)c2ccc(Cl)cc2)CS1 (centres undefined) | 1% | 11µM* | 1% | i
N/C(=N\OC(=O)Cc1ccc(Cl)cc1)c1ccccn1 | -1% | 10µM* | -4% | i
O=C(O)c1ccccc1CSc1nc2ccccc2o1 | 0% | 8.9µM* | -5% | i
COc1ccc(C(=O)N(Cc2cc3cccc(C)c3nc2N(C)C)CC2CCCO2)cc1 (centres undefined) | 0% | x | x | x
COc1ccc2nc3sc(C(=O)NCCN4CCc5ccccc5C4)cc3cc2c1 | 8% | -5% | 1%[46.1 µM] | i
COc1ccccc1CN1CCOc2ccc(CN3CCCCC3CO)cc2C1 (centres undefined) | -1% | x | x | x
CN(C)c1cc[n+](CC(=O)c2ccc(-c3ccccc3)cc2)cc1 | 25µM* | -40% | -5% | i
COc1ccc(/C=N/n2cnnc2SCc2ccccc2)cc1 | 7% | -19% | -3% | -110%*
O=S(=O)(Cc1noc(-c2ccc(Cl)cc2)n1)Cc1ccco1 | -2% | 7.9µM* | 3% | i
O=C(CSc1ccc2c(c1)OCCO2)NCCN1C(=O)CSC1=O | 1% | 57% | -2% | -109%*
Cc1cccc(N(CC(N)=O)C2SC(=O)NC2=O)c1 (centres undefined) | -2% | -11% | -1%[46.1 µM] | -106%*
CC(=O)c1c(C)[nH]c(C(=O)CSc2nc3ccccc3n2C)c1C | 7% | -33% | -3% | -85%*
Cc1cc(Cl)ccc1OCc1nnc(-c2ccccc2C)o1 | 0% | 10µM* | 4% | i
SMILES | PINK1 expr mod | BRCA1 expr up | TCR act | pAkt inh
CCN1C(=O)C(=O)c2cc(C)ccc21 | 3% | -5% | 2% | i
Cc1cnc(SCc2ccccn2)nc1C1CCCN(C(=O)c2cccc(-c3cccc(F)c3)c2)C1 (centres undefined) | 2% | x | x | x
CCOC(=O)N1CCN(S(=O)(=O)c2ccc(C)c(C)c2)CC1 | -1%[38.3 µM] | 3% | x | -99%*
Cc1ccc(OCc2nc(-c3ccccc3)no2)cc1 | 10% | 8.9µM* | 1% | i
Cc1ccc(NC(=O)c2ccc(Nc3ccccc3F)nc2)cc1 | 5% | 8.9µM* | 13%[46.1 µM] | i
CCN(CC)C(=O)Cn1cc(S(=O)(=O)CC(=O)Nc2ccc3c(c2)OCCO3)c2ccccc21 | 2% | 11µM* | 7% | i
O=C(N=C1N=C2C=CC=CN2Cc2ccccc21)c1ccc(S(=O)(=O)N2CCCC2)cc1 | -1% | u | -4% | i
COc1ccc(/C=C/c2ccnc3ccccc23)cc1 | 6% | 0% | x | x
COc1ccccc1CNC(=O)COCc1cc(-c2cccs2)on1 | 0% | x | x | x
O=C(NCc1ccccc1)c1cc(S(=O)(=O)N2CCOCC2)ccc1F | 1% | 2% | -4% | -114%*
c1ccc2oc(SCc3nc4ccccc4s3)nc2c1 | 2% | u | 5% | i
O=C(c1cccc(F)c1)N(Cc1cc2cc3c(cc2nc1N1CCOCC1)CCC3)CC1CCCO1 (centres undefined) | 2% | x | x | x

Screens: PubChem, National Center for Advancing Translational Sciences (NCATS)
